Source: PubChem
In the library only some 7.5% were active in any assay of this set; here they are far more common.
VP16 counter: counter-screen for ROR gamma inhibitors: Gal4-VP16 reporter. Drosophila S2 Gal4-VP16 UAS-luciferase, luminescence, 20 h. Potency, µM (highest dose often 53.6 µM), inactives show at the top dose activity, negative = inhibition, most hits filed as inhibitors. actives 3.5% (n = 310,000). AID 2546;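 also: Gal4-VP16 expression switched on by copper sulfate through the metallothionein promoter; potency is read from the fitted curve at half-maximal effect; nearly all actives have a fitted effect of over 50% in size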
B2AR arrestin: agonists driving beta-arrestin recruitment to human beta2-adrenergic receptor | beta-arrestin recruitment to beta2AR, cell-based reporter | Potency, µM (highest dose often 46.1 µM), inactives show top-dose activation, usual class: activators | P07550 | actives 0.02% (n = 330,000);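 also: potency is read from the fitted curve at half-maximal effect; 0% = DMSO controls and full agonism = EC100 isoproterenol or metaproterenol; nearly all actives have a fitted effect of over 65% in size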
RORg inh: ROR gamma (mouse) transcription inhibition. P51450. Drosophila S2 Gal4-RORgamma UAS-luciferase reporter, 20 h. Potency, µM (titrated, usually from 53.6 µM), for the others: top-dose activity change, negative = inhibition, hits mostly inhibitors. actives 5.4% (n = 310,000). AID 2551; also: potency is read from the fitted curve at half-maximal effect; nearly all actives have a fitted effect of over 60% in size
Target sequence (P51450 whole entry, looked up, the tested form may be a part): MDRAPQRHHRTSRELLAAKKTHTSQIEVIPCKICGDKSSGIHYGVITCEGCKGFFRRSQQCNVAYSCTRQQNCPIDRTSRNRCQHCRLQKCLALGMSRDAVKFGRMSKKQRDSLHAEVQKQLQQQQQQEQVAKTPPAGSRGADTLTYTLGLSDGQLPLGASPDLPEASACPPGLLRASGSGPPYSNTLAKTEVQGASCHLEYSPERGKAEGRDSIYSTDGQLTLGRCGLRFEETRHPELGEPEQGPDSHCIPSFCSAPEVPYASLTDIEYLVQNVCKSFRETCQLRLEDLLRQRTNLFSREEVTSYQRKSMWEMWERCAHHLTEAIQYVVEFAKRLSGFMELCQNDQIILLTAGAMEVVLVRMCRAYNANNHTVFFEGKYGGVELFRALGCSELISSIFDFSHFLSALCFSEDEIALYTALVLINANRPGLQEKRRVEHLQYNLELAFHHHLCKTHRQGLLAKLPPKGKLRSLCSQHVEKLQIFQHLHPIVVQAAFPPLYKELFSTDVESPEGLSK
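Luminescence from a UAS-regulated Photinus luciferase reporter in stably transfected Drosophila Schneider cells is measured; decreased signal marks ROR gamma inhibition. Fusion expression is induced by 700 uM copper sulfate for 20 hr.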
TSHR antag: blocks TSH signaling through the human TSH receptor; P16473; TSHR-expressing cells, TSH-stimulated cAMP HTRF, 2 h; stronger effect = lower value; activity change, negative = inhibition, % at 11.5 µM; actives 0.2% (n = 330,000);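 active = activity change below a set negative limit, meaning inhibition stronger than a set level, cut at about -70% in these data; inconclusive = activity change between two set negative limits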
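Competitive HTRF cAMP read-out (cryptate anti-cAMP antibody, cAMP-d2; 30 min, room temperature) in freshly harvested TSHR cells. Compounds added before TSH at EC80 (4nM final), followed by 2 hours' incubation at 37 deg C.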
ELG1 DNA repair: ELG1-dependent DNA repair inhibition | Potency, µM (series often up to 46.1 µM), inactives show top-dose activity change, negative = inhibition, actives largely listed as inhibitors | actives 2.3% (n = 330,000) | AID 504467 | HEK293T ELG1-luciferase reporter, luminescence, 16 h; DNA damage induced by 5-fluorouridine; also: potency is read from the fitted curve at half-maximal effect; nearly all actives have a fitted effect of over 55% in size
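Quantitative HTS, concentration-response format. 2,000 cells/well co-treated with 5-fluorouridine and compound, 16 hr in 5% CO2 at 37 °C; ONE-Glo luminescence read after 30 min.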
* marks the source's active call; other numbers are inactive results; u = inconclusive; x = not tested or not shown; [ ] = another dose, or the depositor's remark. Unless noted, calls follow the shape of the dose curve; as a rule, active = well fitted curve in the direction sought with a large enough effect; inconclusive = small, poorly fitted or top-dose-only effect, or another doubt; inactive = no such curve, though single readings can be large; an effect the other way counts as inactive or inconclusive. Unless noted, % is scaled to controls: 0 for no effect and ±100 for the full control effect.

SMILES	VP16 counter	B2AR arrestin	RORg inh	TSHR antag	ELG1 DNA repair
O=C(NCc1cccs1)C(=O)NCC(c1ccco1)N1CCN(c2ccccc2F)CC1 (centres undefined)	-10%	0%	11%	-6	18µM*
Cc1cc(C)cc(N(CCC#N)C(=O)CSc2ncnc3sccc23)c1	x	0%	x	4	u
CCCN1C(=O)/C(=C/c2ccc(N3CCCC3)c(C)c2)NC1=S	-3%	0%	24%	-50	10µM*
CCOc1ccc(-c2[nH]ncc2Oc2ccccc2OC)c(O)c1	u	0%	16µM*	-4	-5%
COc1ccc(-n2c(SCC(=O)Nc3ccc(NC(C)=O)cc3)nc3c([nH]c4ccccc43)c2=O)cc1OC	-14%	2%	-1%	-1	-10%
COc1cccc(COC(=O)C2CCN(C(=O)c3ccc(F)cc3)CC2)c1OC	x	-1%	x	-21	7%
CCOC(=O)C1=C(C)N(C)C(=S)NC1c1ccccc1Cl (centres undefined)	u	0%	8.9µM*	-7	0%
OCC1OC(c2ccc3c(c2)OCO3)C=CC1Oc1cc(Cl)cc(Cl)c1 (centres undefined)	-8%[10 µM]	x	8%[10 µM]	x	x
CCN(CC)c1ccc(/C=N/NC(=O)C(O)(c2ccccc2)c2ccccc2)o1	4µM*	u	5.6µM*	-1	-16%
COc1ccc(Oc2nc3c(c(=O)n(C)c(=O)n3C)n2C)cc1	-1%	0%	33%[1.91 µM]	1	9.2µM*
CC(=O)OC1CC(OC(C)=O)[C@]2(C)C(CC(OC(C)=O)[C@@]3(C)C4=CC(=O)OC(c5ccoc5)[C@]4(C)CCC32)C1(C)C (some centres undefined)	2%	x	22%	x	x
CC1=NN(C(N)=S)C(=O)C1N=Nc1cccc(Cl)c1 (centres undefined)	2µM*	u	0.79µM*	-13	u
COc1cccc(Nc2nc3ccccc3n2C(C)C)c1	-20%	3%	-36%	-13	-3%
COc1cccc(Cn2c(=O)c(C)nc3cnc(OC)nc32)c1	-2%	x	-43%	x	x
COc1cc(C(=O)NNC(=S)NC(=O)/C=C/c2ccccc2)cc(OC)c1OC	4µM*	-1%	2.8µM*	2	-24%
Nc1c(C(=O)Nc2nccs2)sc2nc(-c3cccs3)cc(C(F)(F)F)c12	10µM*	0%	u	-11	0%
CCN(CC)c1ccc(C(=C2C=CC(=[N+](CC)CC)C=C2)c2ccccc2)cc1	35µM*	x	2.5µM*	x	x
O=C(c1ccco1)N1CCN(C(=O)c2cnn3c(C(F)(F)F)cc(-c4cccs4)nc23)CC1	-11%	4%	-6%	-7	5.8µM*
Cn1c(-c2ccc(-c3ccccc3)cc2)c[nH]c1=S	2.2µM*	3%	0.79µM*	-2	u
C=C1CCN(C(CC(C)C)C(=O)NCc2ccc(Cl)c(Cl)c2)S(=O)(=O)c2ccccc21 (centres undefined)	3%	x	27%	x	x
CCCN1C(=O)/C(=C/c2c(N3CCNC(=O)C3CC(=O)OCC)nc3c(C)cccn3c2=O)SC1=S (centres undefined)	-5%	0%	-3%	-14	5.8µM*
O=C(c1cccc(S(=O)(=O)N2CCCC2)c1)c1cccc(S(=O)(=O)N2CCCC2)c1	-20%	0%	-3%	-7	5.8µM*
CCOc1ccccc1N=C1SC(CC(=O)Nc2ccc(OC)cc2OC)C(=O)N1CCC1=CCCCC1 (centres undefined)	u	-1%	u	1	7.3µM*
COc1ccc(S(=O)(=O)N2CCOCC2)cc1NC(=O)c1cc(C)oc1C	x	0%	x	0	2%
COC(=O)c1cc(OC)c(OC)cc1NC(=O)c1csc(C)c1	-29%	0%	-3%	14	3%
SMILES	VP16 counter	B2AR arrestin	RORg inh	TSHR antag	ELG1 DNA repair
C#CC(C)OC(=O)c1nnc2c3ccccc3n(COC)c2n1 (centres undefined)	-7%[10 µM]	x	-10%[10 µM]	x	x
CCOC(=O)c1sc2nc(C)nc(SCC(=O)N(CC)C3CCS(=O)(=O)C3)c2c1C (centres undefined)	0%	0%	13%	-6	16µM*
Cc1cccc(Cl)c1NC(=S)NCCc1ccccn1	u	1%	u	-6	-3%
CC1CCN(C(=O)CN(c2ccc3c(c2)OCCO3)S(=O)(=O)c2ccccc2)CC1	-3%	1%	38%	13	u
CCC1=NN(C(=O)c2cccc(Br)c2)C(O)(c2ccc(Br)cc2)C1 (centres undefined)	-14%	1%	-7%[10 µM]	30	u
N#CCC(=O)N/N=C/c1coc2ccccc2c1=O	2%	-1%	-30%	-8	-8%
